High-throughput results deposited in PubChem by National Center for Advancing Translational Sciences (NCATS).
Rows were chosen to be rich in hits. Some 19% of all compounds tested hit in one or more screens of this group.
HT1080NT lethal: kills 2HG-producing HT-1080-NT fibrosarcoma cells. AID 686970. HT-1080-NT fibrosarcoma viability, CellTiter-Glo ATP luminescence, 48 h. 1.6% of 360,000 active. Potency, µM (highest dose often 46.1 µM), hits mostly cytotoxic;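 further: NT is the 2HG producing partner of a matched IDH1 knockdown line; nearly all actives have a fitted effect of over 55% in size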
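Viability by CellTiter-Glo luminescence after 48 h compound exposure at 37C of HT-1080-NT cells (750/well, RPMI, 5% FBS). % activity scaled between DMSO wells and medium-only wells, then curve-fitted and categorized by curve class.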
DT40 TDP1 CPT: growth inhibition of DT40 Tdp1-/-;hTDP1 cells with camptothecin (screen for TDP1 inhibitors); 12% of 420,000 active; chicken DT40 Tdp1-/-;hTDP1 cells + 20 nM CPT, ATP luminescence, 48 h; Potency, µM (top dose mostly 46.2 µM), hits mostly inhibitors; further: nearly all actives have a fitted effect of over 55% in size
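Chicken DT40 Tdp1-/- cells stably complemented with human TDP1 were seeded at 400 cells/well in medium containing 20 nM camptothecin, exposed to pin-transferred compounds, and grown at 37 °C for at least 48 hr. Viability was read as ATP luminescence.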
IL1B secr inh: inhibitors of inflammasome signaling (IL-1 beta secretion). THP-1 LPS/ATP IL-1B secretion, AlphaLISA, 16 h; hits give low values. activity change, % at 57.5 µM. 4.7% of 360,000 active. AID 743279; in the data active means activity change below about -50%; inconclusive means mostly about -30% to -49%
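Secreted IL-1B measured by AlphaLISA bead assay after 16 h compound exposure of THP-1 cells; compounds (final up to 57.5 uM) added 1 h before LPS (250 ng/mL) and ATP (1.25 mM) stimulation; lower signal means less secretion.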
DT40 TDP1 no CPT: qHTS for Inhibitors of human tyrosyl-DNA phosphodiesterase 1 (TDP1): qHTS in cells in absence of CPT; DT40 Tdp1-/- hTDP1 cells, no CPT, ATP luminescence, 48 h; Potency, µM (highest dose often 46.2 µM), actives largely listed as inhibitors; 15% of 420,000 active; AID 686978, 2013; further: nearly all actives have a fitted effect of over 55% in size
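Growth of hTDP1-complemented DT40 Tdp1-knockout cells is measured by ATP luminescence after at least 48 hr compound exposure at 37 °C, with DMSO substituting for the 20 nM CPT used in the parallel screen.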
HT1080 IDH1KD tx: toxicity to HT-1080 IDH1 knockdown cells (counter line). HT-1080 IDH1 knockdown viability, ATP luminescence, 48 h. Potency, µM (titrated, usually from 46.1 µM), usual class: cytotoxic. 2% of 360,000 active. AID 686971
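IDH1KD HT-1080 cells, 750/well, RPMI + 5% FBS; compound pinned after 2 h settling; 48 h, 37 °C; CellTiter-Glo luminescence; % activity normalised to DMSO and no-cell wells; curves fitted, classed by r2 and efficacy.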
Hits are given with their value; n = inactive; u = inconclusive; x = no result shown; ! = not active in a repeat; [ ] = another dose, or the depositor's remark. Unless noted, the call rests on the fitted dose curve; in most records, active means well fitted curve in the direction sought with a large enough effect; inconclusive means small, poorly fitted or top-dose-only effect, or another doubt; inactive means no such curve, though single readings can be large; an effect the other way counts as inactive or inconclusive.

SMILES	HT1080NT lethal	DT40 TDP1 CPT	IL1B secr inh	DT40 TDP1 no CPT	HT1080 IDH1KD tx
COc1ncnc2c1ncn2CCCN1CCN(c2ccccn2)CC1	n	n	n	n	n
COC(=O)[C@H](Cc1ccccc1)N(C)S(=O)(=O)c1cccc(S(=O)(=O)N(C)[C@@H](Cc2ccccc2)C(=O)OC)c1	n	15µM	n	u	n
O=C1C(Cc2ccccc2)Nc2ncnc(N3CCN(c4ccccc4)CC3)c2N1Cc1ccccc1 (centres undefined)	n	u	-59.2	18.4µM	n
COc1ccc(Nc2nc(-c3cccc([N+](=O)[O-])c3)nc3ccccc23)cc1	u	u	n	14.6µM	u
COc1ccc(/C=C/C(=O)Nc2ccc(S(=O)(=O)N3CCOCC3)cc2)c(OC)c1	n	u	n	18µM	n
COc1cccc(-n2cnc3c(sc4nc(N5CCOCC5)c5c(c43)CCCC5)c2=O)c1	n	u	-54	18µM	n
CN=C1NN=C(c2cc(C)n(-c3ccc(Cl)cc3)c2C)CS1	n	n	n	u	n
COC(=O)c1[nH]c2ccc(C)cc2c1NC(=O)CN1CCN(c2ccc(F)cc2)CC1	n	11µM	n	16µM	n
CCOC(=O)c1c(C)[nH]c(C)c1S(=O)(=O)N1CCC(C(=O)N2CCN(c3cccc(C)c3)C(C)C2)CC1 (centres undefined)	x	23.1µM	x	u	x
COc1ccc(NC(=O)C2Cc3c(-c4ccc(NC(C)=O)cc4)ccnc3O2)cn1 (centres undefined)	u	8.2µM	n	12µM	u
O=C1C(=O)N(CCS(=O)(=O)c2ccccc2)c2ccc(F)cc21	n	21µM	n	u	n
CCNC(=O)C1CCCN(C(=O)c2cc(F)cc(F)c2)CC1 (centres undefined)	u	n	n	n	n
CC1=CC(=NOS(=O)(=O)c2ccc(C)cc2)CC(C)(C)C1	n	u	n	u	n
CC(C)c1ccc(/C=N/NC(=O)CCNC(=O)c2ccccc2)cc1	u	n	n	u	n
Cc1ccc(COc2cccc3cc(-c4noc(-c5ccc(C)cc5)n4)c(=O)oc23)cc1	x	n	x	u	x
COc1cccc(C2c3c(C)nn(-c4ccc([N+](=O)[O-])cc4)c3N=C3C(=O)Nc4ccccc4N32)c1 (centres undefined)	n	13µM	n	5.8µM	n
CC(C)CC(OC(=O)CC1Sc2ccccc2NC1=O)C(=O)NC1CCCC1 (centres undefined)	n	n	n	u	n
CC(C)c1cc(Cn2c3ccccc3c(=O)n2C(C)Cn2cc(-c3ccc(C(C)(C)C)cc3)nn2)on1 (centres undefined)	u	u	n	15µM	u
CC(C)C[C@H]1CNC(=S)N1C[C@H]1CCCN1C[C@H](CC(C)C)N1C[C@H](Cc2ccc(O)cc2)N(CCc2ccccc2)C1=S	18µM	u	n	18µM	u
CC1CCCC(C)N1C(=O)COC(=O)c1ccc(S(=O)(=O)N(C)c2ccccc2)cc1 (centres undefined)	n	n	n	u	n
COc1cccc(C(Nc2ccccc2)c2ccc3ccc(C)nc3c2O)c1 (centres undefined)	10.3µM	5.8µM	n	5.17µM	7.31µM
Cc1nn2c(=O)cc(COC(=O)c3ccc(NC(=O)c4ccc(C(C)(C)C)cc4)cc3)nc2s1	x	u	x	16µM	x
COc1ccc(CNC(=O)CCNS(=O)(=O)c2cc(Br)cnc2N)cc1	n	21µM	n	13µM	n
C/C(=N\OCC(=O)OCC(=O)NCc1ccccc1)c1ccc2c(c1)OCO2	u	n	n	u	n
COc1ccc(NC(=O)Cc2ccc(C)cc2)c([N+](=O)[O-])c1	n	n	n	u	n
SMILES	HT1080NT lethal	DT40 TDP1 CPT	IL1B secr inh	DT40 TDP1 no CPT	HT1080 IDH1KD tx
OC(COc1ccccc1)Cn1c2ccccc2c2ccccc21 (centres undefined)	u	u	n	u	u
CC(C)c1ccc(N(CC(=O)NC2CCCC2)C(=O)CCC(=O)Nc2ccccn2)cc1	n	u	u	u	n
CN1CCN(CCOCCOc2c(Cl)cc(Cl)cc2Cl)CC1	u	u	n	16µM	n
Cc1nnc(N2CCCC(C(=O)Nc3cccc(C(F)(F)F)c3)C2)c2nn(-c3ccccc3)c(C)c12 (centres undefined)	x	u	x	21µM	x
Cn1cnnc1SC(C(=O)Nc1cc(Cl)cc(Cl)c1)c1ccccc1 (centres undefined)	n	n	n	n	u
COC(=O)c1c(C)oc(C)c1S(=O)(=O)NC(C)(C)C	n	n	n	n	n
CCOc1ccc(S(=O)(=O)N2CCC(n3c(C)nc4cccnc43)CC2)cc1	x	21µM	x	12µM	x
CCCNC(=O)COC(=O)c1ccccc1C(=O)c1ccc(Cl)c([N+](=O)[O-])c1	9.2µM	u	-102.9	10.3µM	5.17µM
COc1ccc(C(=O)N/N=C/c2ccc(OC)c(COc3ccc(F)cc3)c2)cc1	n	u	n	u	n
CC(=O)Nc1ccc(OCC(O)CN2C(C)(C)CC(O)CC2(C)C)cc1 (centres undefined)	n	n	n	n	n
OC(CN1CC=C(/C=C/c2ccc(Br)cc2)CC1)c1ccccc1 (centres undefined)	u	u	-73	u	u
O=S(=O)(Nc1nc(-c2ccco2)c(-c2ccco2)s1)c1ccc(F)cc1F	n	n	n	n	n
O=c1ccc(C(F)(F)F)cn1Cc1cc(=O)n2cc(Br)ccc2n1	n	n	n	n	n
CN(C(=O)COC(=O)/C=C/c1cn(-c2ccccc2)nc1-c1ccc2c(c1)OCCO2)C1CCS(=O)(=O)C1 (centres undefined)	n	u	u	15µM	n
O=C1CN(C(=O)c2c(F)cccc2F)C(c2ccccc2)c2cc(Br)ccc2N1 (centres undefined)	u	u	n	u	u
c1ccc(-c2csc(NC3CCCCC3)n2)cc1	n	n	n	n	n
Cc1cccc(OCC(=O)Nc2ccccc2C(=O)OCc2cc(=O)n3ccsc3n2)c1	x	n	x	n	x
CC1(c2nnc(Cc3ccccc3)o2)CC(c2cccc(Cl)c2)=NO1 (centres undefined)	n	u	n	u	n
CCOC(=O)N1CCN(C(=O)C2CCCN(S(=O)(=O)c3ccc(C)cc3)C2)CC1 (centres undefined)	n	u	n	16.4µM	n
Cc1nn(Cc2ccc(F)cc2)c2sc(C(=O)Nc3ccc(N4CCOCC4)cc3N3CCOCC3)cc12	n	8.2µM	n	7.31µM	u
Cc1ccc(OCC(=O)NCC(=O)OCc2cc(=O)n3nc(C)sc3n2)cc1	x	n	x	n	x
COc1ccc(/C=C/C(=O)Nc2ccc(C)c(S(=O)(=O)N3CCOCC3)c2)cc1	u	u	n	18µM	21µM
CCSc1nsc(NC(=O)Nc2ccccc2Cl)n1	u	u	-78	15µM	n
CN1CCN(CCCOc2ccc(-c3ccccc3)cc2)CC1	23.1µM	u	-81.8	16.4µM	16.4µM
CCc1ccccc1N(C(=O)c1snc(C(N)=O)c1N)C(C(=O)NCC1CCCO1)c1ccc(C)o1 (centres undefined)	n	11.6µM	n	10.3µM	n
CC12CCC3c4cc(CN5CCOCC5)c(O)cc4CCC3C1CCC2=O (centres undefined)	n	u	n	u	n
